In the library only some 4.2% were active in any assay of this set; here they are far more common.
PLK1 PBD block: qHTS for Inhibitors of PLK1-PDB (polo-like kinase 1 - polo-box domain): Primary Screen; Plk1 PBD binding of FITC phosphopeptide, fluorescence polarization; Serine/threonine-protein kinase PLK1 (Homo sapiens), P53350; hit rate 2.8% among 360,000; Potency, µM, inactives show max response, negative = inhibition, hits mostly inhibitors; also: series mostly up to about 57 µM; nearly all actives have a fitted effect of over 65% in size
Target sequence (P53350 whole entry, looked up, the tested form may be a part): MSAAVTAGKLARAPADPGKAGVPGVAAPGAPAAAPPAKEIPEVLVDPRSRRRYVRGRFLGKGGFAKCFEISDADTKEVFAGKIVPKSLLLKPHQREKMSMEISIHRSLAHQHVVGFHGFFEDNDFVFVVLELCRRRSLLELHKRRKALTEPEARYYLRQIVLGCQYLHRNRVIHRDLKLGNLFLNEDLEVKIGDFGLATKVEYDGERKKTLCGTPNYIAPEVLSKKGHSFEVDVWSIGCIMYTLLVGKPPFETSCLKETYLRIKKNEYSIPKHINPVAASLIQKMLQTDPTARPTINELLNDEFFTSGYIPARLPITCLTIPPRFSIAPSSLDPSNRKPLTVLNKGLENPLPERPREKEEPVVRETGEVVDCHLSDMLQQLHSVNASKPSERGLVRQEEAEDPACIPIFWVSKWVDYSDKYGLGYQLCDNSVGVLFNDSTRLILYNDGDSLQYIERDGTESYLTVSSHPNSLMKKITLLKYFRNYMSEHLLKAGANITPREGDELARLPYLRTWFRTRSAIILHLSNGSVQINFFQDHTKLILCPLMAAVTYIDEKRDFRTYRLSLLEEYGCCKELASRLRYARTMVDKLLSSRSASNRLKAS
Sfp inh: qHTS Assay for Inhibitors of Bacillus subtilis Sfp phosphopantetheinyl transferase (PPTase). Biochemical Sfp PPTase activity, qHTS. hit rate 3.5% among 310,000. AID 1490, 2009. 4'-phosphopantetheinyl transferase ffp (Bacillus subtilis), Q9F4F7. Potency, µM, without a hit: largest response in the series, negative = inhibition, most hits filed as inhibitors;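 also: the enzyme is Sfp with the accession as filed and its product quenches rhodamine fluorescence; 0% = enzyme reaction without inhibitor and -100% = no enzyme wells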
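Reaction rates are the 30-min fluorescence difference (ex 525, em 598 nm) in wells containing 15 nM Sfp, 5 uM rhodamine-CoA and 12.5 uM BHQ-2-YbbR at pH 7.6 with 10 mM MgCl2.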
12-LOX inh: Primary qHTS assay for inhibitors of human arachidonate 12S-lipoxygenase (ALOX12): Round 2. hit rate 1.1% among 580,000. purified 12hLO, xylenol orange hydroperoxide absorbance. Potency, µM (top dose mostly 108 µM), for inactives: at the top dose activity change, negative = inhibition, actives largely listed as inhibitors
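Hydroperoxide product was detected by ferrous iron/xylenol orange as the 573 to 405 nm absorbance ratio. Arachidonic acid at 40 uM (final) was turned over for 30 min at room temperature by 150 nM human 12hLO, pH 7.0 Hepes buffer, after 15 min compound preincubation.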
VDR inh: Inhibitors of the vitamin D receptor (VDR): qHTS; Vitamin D3 receptor (Homo sapiens), P11473; VDR-SRC2-3 peptide fluorescence polarization, 2 h; Potency, µM, inactives show max response, negative = inhibition, actives largely listed as inhibitors; hit rate 0.93% among 400,000
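After 23 nl compound addition and a short centrifugation, plates sat for 2 hours at ambient temperature; polarization of fluorescence then indicated loss of VDR binding to peptide SRC2-3.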
Starred values were filed as active, the others as inactive; i = inactive; ? = inconclusive; · = no result given; ! = a repeat was not active; [ ] = remark or other dose. Calls follow the shape of the dose curve; as a rule, active = well fitted curve in the direction sought with a large enough effect; inconclusive = small, poorly fitted or top-dose-only effect, or another doubt; inactive = no such curve, though single readings can be large; an effect the other way counts as inactive or inconclusive. Unless noted, % is scaled to controls: 0 for no effect and ±100 for the full control effect; potency is read from the fitted curve at half-maximal effect.

SMILES | PLK1 PBD block | Sfp inh | 12-LOX inh | VDR inh
Cc1ccc(NC(=O)CCn2nc(-c3ccc(C)cc3)c3ccccc3c2=O)cc1 | · | · | 24% | ·
COc1cccc(-n2c(CN3CCN(c4ccccn4)CC3)nc3ccc([N+](=O)[O-])cc3c2=O)c1 | -7% | 14µM* | -1% | -4%
Cc1csc(/C(C#N)=C\C2=Cc3cc(Cl)ccc3OC2)n1 | · | · | 50µM* | ·
O=C1NCc2ccccc2CC12CCN(Cc1ccc([N+](=O)[O-])cc1)C2 (stereo not given) | · | · | 50µM* | ·
OC1(CN2CCOCC2)C2CN3CCN(C2)CC1(c1ccccc1)C3 (stereo not given) | 21µM* | 5% | 8% | -14%
COc1cc(C)c(NC(=O)c2ccc3c(c2)NC(=O)CS3)cc1OC | · | · | 20µM* | ·
CCOC(=O)c1cnc(-n2[nH]c(C)cc2=O)[nH]c1=O | -6% | 12% | -7% | 5%
COCCNC(=O)CSc1nc2nn(-c3ccccc3)c(=O)c-2c2n1CCCCC2 | 24µM* | 5% | 11% | 2%
CCOC(=O)N1CCN(CC(=O)Nc2nc3ccc(OC)cc3s2)CC1 | 6% | 4% | 45µM* | 5%
COc1ccccc1CN1CC(C(=O)N(C)CCCn2nc(C)cc2C)CCC1=O (stereo not given) | 1% | 13% | i | -5%
CN1CCN(S(=O)(=O)c2cccc(C(=O)NCCOc3ccccc3)c2)CC1 | 3% | · | -16% | -2%
CC(C)Cn1nc(C(=O)Nc2ccc(F)c(Cl)c2)c2ccccc2c1=O | · | · | 5% | ·
Cc1nn(C)c(C)c1CN(C)C(=O)c1cc2nc(-c3ccco3)cc(C(F)(F)F)n2n1 | -14% | 11% | 437% | -4%
CC(C)C1=CC2=CC[C@@H]3[C@@](C)(C(=O)O)CCC[C@]3(C)C2CC1 (stereo not given in full) | · | -5% | · | ·
CCN(CC(F)(F)C(F)F)S(=O)(=O)c1ccc(NC(=O)OC)cc1 | 3.8µM* | 23% | -37% | ?
O=[N+]([O-])c1cccc(/C([O-])=C(/C(=S)Nc2ccccc2)[n+]2ccccc2)c1 | -13% | ? | -25% | ?
CC12C(=O)N(c3cccc4cccnc34)C(=O)C1C1C=CC2C1 (stereo not given) | -1% | -4% | -1% | -3%
Cc1cc(C)c(-c2nc3ccccc3s2)[nH]1 | -6% | -3% | -22% | 9%
CC(OC(=O)/C=C/c1cccc(C(F)(F)F)c1)C(=O)NC1CCCCC1C (stereo not given) | -1% | · | 4% | 10%
O=C(Nc1nnc(-c2ccncc2)s1)C1CCCO1 (stereo not given) | 21µM* | -58% | ? | -1%
O=C(O)c1ccccc1C(=O)Nc1ccc(Br)c2cccnc12 | -6% | 40µM* | ? | 9%
NC(=O)NC(Cc1ccccc1)C(=O)Nc1ccc(S(N)(=O)=O)cc1 (stereo not given) | 0% | 18% | 22% | 6%
OCC1(CCc2ccccc2)CCN(Cc2cnc(N3CCCC3)s2)CC1 | -12% | 50µM* | -16% | 6%
CCOc1ccc(CN(C)CC(=O)Nc2ccc3c(c2)CCC3)cc1OC | -3% | 8% | -9% | -16%
CCOC(=O)C1(CCCc2ccccc2)CCN(C(=O)[C@@H]2C[C@@H](C)NC(=S)N2)CC1 | -10% | -12% | 45µM* | -14%
SMILES | PLK1 PBD block | Sfp inh | 12-LOX inh | VDR inh
CCOc1ccc(NC(=O)c2ccc(-c3cccc(Cl)c3C)o2)cc1 | · | · | 0% | -6%
Cc1ccc2c(c1C)NC(C)CC2C (stereo not given) | ? | -11% | 4.5µM*! | -12%
CC(C)C(NC(=O)c1cccnc1)C(=O)O (stereo not given) | -3% | 5% | 1% | 79µM*
O=C(Nc1sc2c(c1C(=O)NCc1ccco1)CCCC2)c1ccc2c(c1)OCO2 | -14% | 45µM* | ? | -3%
COc1ccc2c(c1OC)C(Cc1ccccc1)N1CCc3cc4c(cc3C1C2)OCO4 (stereo not given) | · | 56µM* | · | ?
O=C(Nc1ccc(Cl)c(Cl)c1)Nc1nccs1 | -8% | 56µM* | ? | 3%
O=C(c1ccc(C(F)(F)F)cc1)N1CCn2c(nnc2C2CC2)C1 | · | · | 24%[176 µM] | ·
Oc1c(CN2CCOCC2)cc(-c2ccccc2)cc1CN1CCOCC1 | -3% | 10% | 0% | -7%
O=C(NCc1ccccc1)C1=C[C@@H](c2ccc3c(c2)OCO3)C[C@@H](OCc2ccc(CO)cc2)O1 | 1% | · | ? | 0%
CC(C)(CNC(=O)C(c1ccccc1)c1ccccc1)CNC(=O)C(c1ccccc1)c1ccccc1 | · | · | 2% | ·
CCCCC1=CC2=C(c3ccco3)C(=O)C(C)(OC(=O)c3ccc(OC)cc3)C(=O)C2=CN1CC(C)C (stereo not given) | -11% | 3.5µM*! | ? | ?
COC(=O)C1=C(C)N(Cc2ccc(Br)cc2)C(=S)NC1c1cccc(F)c1 (stereo not given) | · | · | 35µM* | ·
CC(=O)N1CCC(N[C@@H]2C[C@H](COc3cccc(C)n3)[C@@H](O)[C@H]2O)CC1 | · | · | 16µM* | ·
COc1cc(-c2cc(=O)c3ccc(O)cc3o2)cc(OC)c1OC | · | · | 0% | ·
Clc1ccc(-c2csc(N/N=C\c3cccnc3)n2)cc1 | 1% | 56µM* | ? | -10%
COc1c(-c2ccc(O)c(O)c2)oc2cc(O)cc(O)c2c1=O | -7% | -13% | 7.1µM* | -7%
CCSC1=N/C(=C\c2ccc(C(=O)O)cc2)C(=O)S1 | ? | ? | ? | -6%
Cc1ccccc1-c1cncnc1Nc1ccccc1 | · | -9% | ? | 45µM*
c1cncc(-c2cncnc2NC2CCNCC2)c1 | · | -6% | 7.9µM* | -1%
Cc1sc2nc(SCC(=O)Nc3c(C)n(C)n(-c4ccccc4)c3=O)n(C)c(=O)c2c1C | -15% | 50µM* | -12% | 9%
Cc1cc(S(=O)(=O)N(Cc2ccccc2Cl)c2ccc3c(c2)CCC3)ccc1-n1cnnn1 | 1% | -2% | 3% | -20%
Cc1ccc(S(=O)(=O)NC(=O)c2cc(C)n(-c3cc(S(=O)(=O)N4CCOCC4)ccc3N3CCCC3)c2C)cc1 | 30µM* | ? | ? | 18%
O=C1OCC(CO)(CO)N=C1NNc1ccccc1[N+](=O)[O-] | 5% | ? | 11µM* | -8%
CCOC(=O)C1Nc2ccc(C(F)(F)F)cc2C2c3ccccc3CC12 (stereo not given) | -8% | · | -5% | 50µM*
C[C@H]1[C@H](c2ccccc2)Oc2ccc(Cl)cc2S(=O)(=O)N1C[C@@H]1CCCN1C(=O)OC(C)(C)C | · | · | 5% | ·
SMILES | PLK1 PBD block | Sfp inh | 12-LOX inh | VDR inh
Cc1ccc(Cc2c(-c3ccc(F)cc3)nc3cc(C)ccn23)cc1 | -6% | · | 20µM* | ·
COC(=O)CN1C(=O)N/C(=C/c2ccc(C)o2)C1=O | -13% | 22µM* | ? | -16%
CN(C)CCNC(=O)c1ccc(-c2cnn(C)c2)c2ccoc12 | 5% | · | ? | ·
NC(=O)N/N=C/c1sc(N2CCCCC2)nc1-c1cccs1 | ? | · | -9% | -24%
O=C(Cc1cccc2ccccc12)Nc1cc(Cl)ccc1C(=O)O | -16% | 9% | 18µM*! | -10%
O=[N+]([O-])c1ccc(Sc2ncccn2)c([N+](=O)[O-])c1 | -11% | -16% | 100% | -7%
COc1ccc(S(=O)(=O)N(C)C)cc1NCC(=O)Nc1ccc(Br)cc1F | -4% | -10% | 0% | -14%
Cc1cc(C)n2nc(C(=O)NNC(=O)c3ccccc3)nc2n1 | 0% | 79µM* | 0% | 1%
CNC(=O)[C@@H]1CN(C(=O)c2cccc(Br)c2)C[C@H]1CO | · | · | 8% | ·
COc1ccc(NC(=O)c2cccs2)cc1 | -2% | 12% | -3% | -17%

Assay outcomes as filed in PubChem.
